Data on 39 compounds can be found in PubChem BioAssay (EPA / NIEHS).

Test [1] in a line: ACEA_AR_agonist_AUC_viability: ACEA Biosciences xCELLigence Real-Time Cell Analysis on Androgen Receptor Agonism for Viability (AID 2283775).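 On AC50: viability read 80 hours after compound addition.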 The procedure, abridged:
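Real-time impedance tracking of 22Rv1 growth, readings every 5 min for 5 h then hourly; area-under-curve viability endpoint at 80 hours, relative to DMSO. Compounds at eight concentrations, 1:4 steps, top 100 uM, n = 2.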

A short description of test [2]: ACEA_AR_antagonist_AUC_viability: ACEA Biosciences xCELLigence Real-Time Cell Analysis on Androgen Receptor Antagonism for Viability (AID 2283776).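 Further: 22Rv1 human prostate cancer cells growing on impedance electrode plates; hits lower the growth signal relative to DMSO meaning cytotoxicity.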 The method in brief: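 Viability endpoint from label-free cell-index monitoring: 22Rv1 cultures treated with an eight-point 1:4 dilution series starting at 100 uM final, AUC at 80 h fitted against DMSO.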
Test [3] in a line: ACEA_ER_AUC_viability: ACEA Biosciences xCELLigence Real-Time Cell Analysis on Estrogen Receptor Agonism for Viability (AID 2283782).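 Further: continuous compound exposure with impedance area under curve over 80 h; hit means loss of impedance signal meaning reduced cell growth or viability.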 The method in brief: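 T-47D; phenol red-free RPMI1640 + 10% CS-FBS; 8 conc., 1:4 serial, max 100 uM final, ≤0.5% DMSO; n = 2; continuous exposure; impedance monitored to 80 h post-dose; AUC vs DMSO.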
Test [4] is described as follows: STM_H9_NormalizedViability: Cytotoxicity Assessment at 120 hours in the Stemina devTOX quickPredict H9 human embryonic stem cell (hESC)-based Assay (AID 2283784). The procedure, abridged: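 Pluripotent H9 cells dosed, fresh medium plus compound q24h → cell layer read by CellTiter-Fluor → RFU blank-corrected, normalized to DMSO 0.1% mean. Loss-of-signal fit, DMSO as baseline.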

The target of test [5] is AR (gene 367) (UniProt P10275). Put plainly: ACEA_AR_antagonist_80hr: ACEA Biosciences xCELLigence Real-Time Cell Analysis on Androgen Receptor Antagonism for Proliferation (AID 2283787).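 Further: 22Rv1 human prostate cancer cells with growth followed by electrical impedance; hits lower the impedance growth signal relative to DMSO.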 The method in brief:
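Growth-kinetic antagonist readout in 22Rv1 cells, taken 80 h after continuous compound exposure. Activity fitted as signal loss relative to DMSO negative control.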

Test [6] has as its target AR (gene 367) (UniProt P10275). Description: ACEA_AR_agonist_80hr: ACEA Biosciences xCELLigence Real-Time Cell Analysis on Androgen Receptor Agonism for Proliferation (AID 2283783).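 Further: hits increase impedance growth signal above DMSO baseline.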 The method in brief: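 Androgen-driven proliferation in 22Rv1 cells is tracked as electrical impedance, taken 80 h after continuous exposure to compound (eight concentrations, 1:4 steps, maximum 100 uM final). Activity is fitted in the positive direction with DMSO as baseline.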

Values joined by “and” are separate entries in the source; they are usually repeats but may differ in a detail not shown here. Identical values can stand only once. Inconclusive results are not listed. The source holds several records for some structures; these can differ, active in one and inactive in another. Active and inactive are the calls of the source. How the source made its calls: active means hit-call score of the fitted dose curve at least 0.9, where 1 is the maximum; inconclusive means response in the unintended direction; inactive means score below 0.9.

Chain of AR (gene 367) (P10275 whole entry, looked up): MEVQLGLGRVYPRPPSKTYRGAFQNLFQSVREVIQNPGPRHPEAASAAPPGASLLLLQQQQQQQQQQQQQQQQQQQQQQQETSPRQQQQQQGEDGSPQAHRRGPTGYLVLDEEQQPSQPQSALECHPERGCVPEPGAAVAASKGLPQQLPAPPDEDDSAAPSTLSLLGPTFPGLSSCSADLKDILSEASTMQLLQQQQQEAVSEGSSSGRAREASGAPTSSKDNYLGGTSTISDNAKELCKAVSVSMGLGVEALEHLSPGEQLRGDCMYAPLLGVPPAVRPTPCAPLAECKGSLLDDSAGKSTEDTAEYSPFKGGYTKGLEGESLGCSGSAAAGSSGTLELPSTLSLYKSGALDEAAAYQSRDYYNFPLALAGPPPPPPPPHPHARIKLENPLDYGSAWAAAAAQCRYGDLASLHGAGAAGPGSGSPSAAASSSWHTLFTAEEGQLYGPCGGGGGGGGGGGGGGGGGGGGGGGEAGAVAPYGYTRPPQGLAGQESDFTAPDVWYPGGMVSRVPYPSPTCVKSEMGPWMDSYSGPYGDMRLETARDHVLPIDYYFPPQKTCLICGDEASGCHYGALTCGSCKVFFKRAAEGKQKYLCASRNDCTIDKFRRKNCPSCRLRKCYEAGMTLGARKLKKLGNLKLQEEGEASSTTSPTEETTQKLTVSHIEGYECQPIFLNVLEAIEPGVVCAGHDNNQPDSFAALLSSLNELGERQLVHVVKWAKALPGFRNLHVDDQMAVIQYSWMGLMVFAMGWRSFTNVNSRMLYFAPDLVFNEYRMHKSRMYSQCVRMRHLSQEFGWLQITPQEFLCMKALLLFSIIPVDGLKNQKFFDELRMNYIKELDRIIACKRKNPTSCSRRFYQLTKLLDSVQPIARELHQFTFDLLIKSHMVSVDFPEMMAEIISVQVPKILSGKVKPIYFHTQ

On to `CC1(C)Cc2cccc(O)c2O1`, for which the outcome in test [1] and in test [2] was inactive.

For `O=C(OC1CCCCC1)c1ccccc1C(=O)OC1CCCCC1`, the call in test [1] was inactive.

For the compound `O=C(O)C(F)(F)C(F)(F)C(F)(F)C(F)(F)C(F)(F)C(F)(F)F`, the call in test [1] and in test [2] was inactive.

As to `CCCCOCCOC(C)=O`, the compound was classed as inactive in test [1].

As for `Cl/C=C/Cl`, the call in test [1] and in test [2] was inactive.

Take `CCCCCCCCc1ccc(O)cc1`: the AC50 in test [1] was 29.8 µM (active); in test [2], 28.9 µM (active); in test [3] it was 24.4 µM (active).

Consider `ClC1(Cl)C2(Cl)C3(Cl)C4(Cl)C(Cl)(Cl)C5(Cl)C3(Cl)C1(Cl)C5(Cl)C24Cl` (stereo not given), for which the result in test [1], in test [2], in test [3], in test [4] and in test [5] was inactive.

Regarding `NC(=O)O`, the call in test [1] and in test [3] was inactive.

For `CCN1CCC2(CC1)COc1cc3c(cc12)N(C(=O)c1ccc(-c2ccc(-c4nnc(C)o4)cc2C)cc1)CC3`, the AC50 in test [1] was 9.92 µM (active); in test [2], 10.4 µM (active); in test [3], 8.01 µM (active); in test [4], 8.14 µM (active); in test [5], 8.66 µM (active). The result in test [6] was inactive.

On to `CC(C)c1cccc(C(C)C)c1O`, for which the call in test [1], in test [2] and in test [5] was inactive.

Turning to `CCC[CH2][Sn]([CH2]CCC)([CH2]CCC)[O]C(=O)c1ccccc1`, the AC50 is 4.45 µM (active) in test [1], 1.06 µM (active) in test [2] and 1.28 µM (active) in test [3].

With `CCC(=O)C(CC(C)N(C)C)(c1ccccc1)c1ccccc1` (stereo not given), the AC50 is 22.3 µM (active) in test [1], 32.9 µM (active) in test [2], 36.2 µM (active) in test [3] and 28.2 µM (active) in test [5].

In the case of `C[C@@H]1C[C@@H]([C@H](O)CC2CC(=O)NC(=O)C2)C(=O)[C@@H](C)C1`, the AC50 in test [1] was 2.1 µM (active); in test [2], 1.35 µM (active); in test [3], 522 nM (active) and 1.49 µM (active); in test [4] it was 2.46 µM (active).

With `CC(C)(OO)c1ccccc1`, the compound was classed as inactive in test [1] and in test [2]. In test [3], the AC50 was 14.7 µM (active).

Consider `CN(C)N=O`, for which the compound was classed as inactive in test [1], in test [2] and in test [3].

`C1CCC(NC2CCCCC2)CC1`: in test [2], the call was inactive.

With `COP(=O)(OC)OC`, the call in test [1], in test [3] and in test [5] was inactive.

As for `CC(C)(c1ccc(OCC2CO2)cc1)c1ccc(OCC2CO2)cc1` (stereo not given), the compound was called inactive in test [1], in test [2], in test [6] and in test [5]. Moreover, in test [3], the AC50 was 82.5 µM (active).

On to `CCOC(=O)Nc1cccc(OC(=O)Nc2ccccc2)c1`, for which the call in test [1], in test [2] and in test [3] was inactive.

Consider `Cn1sc(Cl)cc1=O`, for which the results for the AC50 in test [1], in test [2] and in test [3] were 77.2 µM (active), 80.7 µM (active) and 86.9 µM (active), respectively.

`c1cc[c]([Hg][c]2ccccc2)cc1`: the AC50 in test [1] was 26.6 µM (active); in test [2] it was 16.6 µM (active); in test [3], 36.3 µM (active); in test [5] it was 21.9 µM (active). In test [6], the compound was classed as inactive.

`Cc1ccccc1N`: the result in test [1], in test [2] and in test [3] was inactive. For the same compound, the AC50 in test [3] is 0.893 µM (active).

As to `O=c1[nH]c(=O)[nH]c(=O)[nH]1`, the result in test [1], in test [2], in test [3], in test [6] and in test [5] was inactive.

As to `COP(=S)(OC)Oc1ccc(Sc2ccc(OP(=S)(OC)OC)cc2)cc1`, the result in test [1], in test [2] and in test [5] was inactive. Besides, the AC50 in test [3] is 85.5 µM (active).

In the case of `CCOP(=S)(OCC)Oc1nc(Cl)c(Cl)cc1Cl`, the AC50 in test [1] is 83.9 µM (active); in test [2], 63.3 µM (active); in test [3], 87.6 µM (active); in test [5], 74.9 µM (active).

`Cl/C=C\C[N+]12CN3CN(CN(C3)C1)C2`: the result in test [1] and in test [2] was inactive. Also, the AC50 in test [3] was 50 µM (active).

Consider `O=C/C=C/c1ccccc1`, for which the compound was called inactive in test [1], in test [2] and in test [3].

In the case of `C=C(C)C(=O)[O][Sn]([CH2]CCC)([CH2]CCC)[CH2]CCC`, the AC50 in test [1] was 1.43 µM (active); in test [2], 1.35 µM (active); in test [3] it was 1.43 µM (active); in test [4], 0.713 µM (active).

Consider `CC(C)OC(=O)Nc1ccccc1`, for which the call in test [1] and in test [3] was inactive.

As for `CCCCCCCCSC(=O)Oc1cc(Cl)nnc1-c1ccccc1`, the compound was classed as inactive in test [2].

For `CCC1(c2ccc(N)cc2)CCC(=O)NC1=O` (stereo not given), the compound was classed as inactive in test [1], in test [2], in test [3] and in test [5].

With `BrCCBr`, the outcome in test [1] and in test [3] was inactive.

Regarding `CC(=O)c1cc(C(C)(C)C)cc2c1CCC2(C)C`, the compound was called inactive in test [2] and in test [3].

As for `O=C1C(Cl)=C(Cl)C(=O)c2ccccc21`, the compound was classed as inactive in test [1] and in test [2]. Also, the AC50 in test [3] is 16.7 µM (active).

For `O=[N+]([O-])c1ccc(O)c([N+](=O)[O-])c1`, the AC50 in test [1], in test [2] and in test [5] was 50 µM (active) throughout. Also, the outcome in test [6] and in test [4] was inactive.

Turning to `Oc1cccc2cccnc12`, the AC50 was 22.3 µM (active) and 6.75 µM (active) in test [1]; 18.6 µM (active) and 9.5 µM (active) in test [2]. In addition, in test [3], the compound was classed as inactive.

For `O=C(Nc1ccc2[nH]ccc2c1)c1cc2cc(F)ccc2n1Cc1cccc(F)c1`, the AC50 is 14.5 µM (active) in test [1], 10 µM (active) in test [2] and 12.4 µM (active) in test [3]. The outcome in test [4] was inactive.

As for `COc1ccc(C=O)cc1`, the compound was classed as inactive in test [1], in test [2] and in test [3].

As for `CC(=O)[O][Hg][c]1ccccc1`, the AC50 was 1.68 µM (active) in test [1]; 1.63 µM (active) in test [2]; 1.32 µM (active) in test [3]; 0.387 µM (active) in test [4]; 1.21 µM (active) in test [5].

A word on the AC50: it is the concentration at which the activity in the assay is half-maximal.
